PrP 5UTR inh: inhibition of PrP 5' UTR reporter expression; inhibition, % (test concentration not listed); cell-based PrP 5' UTR mRNA reporter, plate reader; 0.35% of 340,000 active; in the data active = inhibition above about 52%; also: 0 = median of the neutral control wells
BJeLR lethal: BJeLR cell viability loss; BJeLR (HRASV12) viability, CellTiter-Glo ATP luminescence, 48 h; inhibition, % (test concentration not listed); 0.17% of 300,000 active; AID 1554; in the data active = inhibition above about 50%
3CLpro inhibitor: SARS-CoV 3CLpro protease inhibition; P0C6X7; 0.14% of 290,000 active; recombinant SARS-CoV 3CLpro, quenched FRET peptide cleavage; inhibition, % at 6 µM; in the data active = inhibition above about 12%
SSB-PriA inh: blocks PriA binding to SSB C-terminal tail. AlphaScreen SSBct-PriA binding, biotinylated peptide. inhibition, % at 33 µM. 0.6% of 430,000 active. AID 1272365; in the data active = inhibition mostly above about 37%, no sharp cut-off; inactive = mostly below about 20%;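 also: plate controls were negative control peptide for no effect and reference peptide for full effect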
PrPC surface inh: reduces human prion protein on the cell surface; P04156; cell surface PrPC, TR-FRET read-out; inhibition, % at 13.8 µM; 0.43% of 370,000 active; in the data active = inhibition above about 24%; also: 0% = median of the test wells and 100% = reference compound wells
PrP UTR cherry: prion 5' UTR mRNA inhibition, cherry-pick retest | shares compounds with PrP 5UTR inh | cell-based prion protein 5' UTR reporter, plate reader | inhibition, % at 2.5 µM | 48% of 1,100 active | AID 504592; in the data active = inhibition above about 54%
An asterisk follows results filed as active; i = inactive; ? = inconclusive; . = not tested or not shown; ! = not confirmed by another sample. This is a sample that favours compounds with a hit; in the whole collection about 1.2% have one here.

SMILES | PrP 5UTR inh | BJeLR lethal | 3CLpro inhibitor | SSB-PriA inh | PrPC surface inh | PrP UTR cherry
O=C(NCCCn1ccnc1)C(=O)NCC1OCCCN1S(=O)(=O)c1ccc(Cl)cc1 (stereo not given) | -10 | -9 | 0 | -9 | 3 | .
Cc1cc2cc(C#N)c(NCCNC(=S)NCCCN3CCOCC3)nc2cc1C | -6 | -5 | 10 | 1 | -6 | .
O=C(Nc1nc2cc3c(cc2s1)OCCO3)C1=COCCO1 | 92* | 29 | -3 | -12 | 11 | 86*
O=C(CSC1=NCCS1)Nc1ccc2ccccc2c1 | -27 | 11 | -1 | 0 | 3 | .
CCCN1CCCc2cc(CCNC(=O)c3ccccc3)ccc21 | . | . | . | 57 | . | .
CCc1ccc(C(=O)Nc2nc3ccccc3[nH]2)cc1 | 63* | 18 | -5 | -3 | 11 | ?
O=c1c2ccccc2cnn1CCOc1ccccc1 | 71* | 8 | 6 | -12 | -1 | 70*
CC(=Nc1ccccc1)C1=C(O)C(Cc2ccc(O)cc2)NC1=O (stereo not given) | 54* | . | . | -6 | 7 | 89*
CCCCN=C(C)C1=C(O)CSC1=O | 78* | -4 | 2 | 1 | 4 | -1
COc1ccc(C2CC(=O)Oc3cc4c(cc32)OCO4)cc1 (stereo not given) | 53* | . | . | -7 | -1 | -7
CC(=O)c1cccc(NC(=O)CSc2ncc(-c3cccc(Br)c3)o2)c1 | . | . | . | -8 | . | .
Cc1ccc(S(=O)(=O)NN=Cc2ccc([N+](=O)[O-])o2)cc1 | . | . | . | -3 | . | .
CN(C)c1cccc(C(=O)OCC(=O)N(Cc2ccccc2)C2CCS(=O)(=O)C2)c1 (stereo not given) | 60* | . | 1 | -3 | 3 | -5
O=C(CN1C(=O)c2ccccc2S1(=O)=O)c1ccccc1Cl | 69* | 13 | 4 | . | 4 | 70*
CCN(c1ccccc1)S(=O)(=O)c1ccc(C(=O)Nc2ncnc3sccc23)cc1 | . | . | . | -8 | . | .
COc1ccc(C(=O)NC(=O)Nc2cc(C)ccn2)cc1 | 61* | 9 | 1 | -3 | 5 | 64*
Cc1ccc(C(=O)Nc2ccc3c(c2)OCCO3)c(C)c1 | 71* | 9 | -1 | -4 | 6 | ?
CCOc1ccc(S(=O)(=O)Nc2cc(OC)ccc2OC)cc1 | 60* | 46 | -3 | -6 | 16 | 88*
CC1=Nc2cc(C(=O)NCc3ccco3)ccc2Sc2ccc(C)cc21 | 61* | 54* | 5 | 20 | 10 | 88*
Cc1nnc(SCC(=O)Nc2ccc(C(N)=O)cc2)n1-c1ccccc1 | -21 | -3 | -3 | -17 | 0 | .
COC(=O)CN1C(C)=Nc2ccc(C)cc2C1c1ccccc1 (stereo not given) | -15 | 1 | 2 | 6 | -8 | .
CC(=O)Nc1ccc(SCC(=O)c2cc(C)n(Cc3cccs3)c2C)cc1 | 61* | -1 | 3 | -7 | 3 | 36
O[C@H](COCC(c1ccccc1)c1ccccc1)CN1CCN(c2ccc(F)cc2)CC1 | . | . | . | 24 | . | .
CC(C)OC(=O)c1cc(C(=O)c2cc(Br)ccc2O)coc1=N | 63* | -11 | 7 | 2 | -2 | -15
CC(C)Cc1nc(N2CCC(C(N)=O)CC2)c2nnn(Cc3ccccc3)c2n1 | -20 | -2 | -5 | -5 | -4 | .
SMILES | PrP 5UTR inh | BJeLR lethal | 3CLpro inhibitor | SSB-PriA inh | PrPC surface inh | PrP UTR cherry
CCOc1ncccc1C(=O)N1CCN(c2cccc(C)c2C)CC1 | 70* | 39 | 2 | -7 | 6 | 86*
COc1cccc(C(=O)O/N=C(\N)c2ccccn2)c1OC | 52* | 1 | 2 | i | -6 | ?
Cc1ccc(CN=c2c([N+](=O)[O-])nn(-c3cccc(C)c3)n2O)cc1 | 8 | 4 | 3 | 16 | -28 | .
O=C(O)c1cccc2ccccc12 | . | . | . | 3 | . | .
CCCN(CCC)S(=O)(=O)c1ccc(C(=O)Nc2sc3c(c2C(N)=O)CCCC3)cc1 | . | . | . | -3 | . | .
CCN(CC)c1ccc(/C=N/N=C(N)N)c(O)c1 | 62* | 48 | -4 | . | 6 | 90*
O=C(COc1ccccc1F)NCCn1ccnc1-c1ncccn1 | . | . | . | 23 | . | .
Cc1cc(NC(=O)c2ccc(Cl)s2)n(-c2nc3ccccc3s2)n1 | . | . | . | -7 | . | .
Cc1ccc(-c2nc(-c3ccccn3)no2)cc1 | 86* | 49 | 1 | -1 | -7 | 91*
O=C(OCc1ccc(Br)cc1)c1cc([N+](=O)[O-])ccc1N1CCOCC1 | . | . | . | . | 10 | .
O=C1C(=C2SCCCS2)CC/C1=C\c1ccc(F)cc1 | 84* | 6 | -2 | -7 | -4 | 84*
Nc1ncnc2c1ncn2[C@@H]1O[C@H](CNCc2ccc(OCC(=O)Nc3ccccn3)cc2)[C@@H](O)[C@H]1O | 87* | . | . | -14 | -3 | -19
CCOc1ccccc1N/N=C(/C#N)c1nc(-c2cccc([N+](=O)[O-])c2)cs1 | . | . | . | 2 | . | .
O=C(CCS(=O)(=O)Cc1ccccc1)N1CCN(c2ccc([N+](=O)[O-])cc2)CC1 | 80* | 3 | -3 | 3 | -16 | -7
COc1cc(CNCCc2c[nH]c3ccccc23)cc(OC)c1OC | . | . | . | . | -8 | .
CC(=O)N1CCC(CN2CCOCC2)CC1 | . | . | . | 2 | . | .
CC(C)C(=O)NC(c1ccccc1)c1cc([N+](=O)[O-])c2cccnc2c1O (stereo not given) | -23 | 6 | -1 | 43 | 0 | .
CCOc1ccc2nc(N(Cc3ccccn3)C(=O)c3cnn(-c4ccccc4)c3C)sc2c1 | . | . | . | -20 | . | .
Cc1[nH]n(-c2ccccc2)c(=O)c1C(=O)c1cccc(F)c1 | 62* | 8 | 1 | 9 | 3 | -21
O=C1c2ccccc2C(O)(c2ncc[nH]2)N1C1CCCCC1 (stereo not given) | 69* | 11 | 2 | -13 | -2 | -17
CCOC(=O)c1ccc(NC(=O)Nc2ccon2)cc1 | 66* | 58* | 4 | -1 | 7 | 79*
CN(C)c1ccc(/C=C2\SC(=O)N(CCc3nnc(N)s3)C2=O)cc1 | 56* | 1 | -5 | -4 | -11 | 76*
N#Cc1nccnc1O[C@H]1CCN(C(=O)c2ccc(Cn3ccnc3)cc2)C1 | . | . | . | -19 | . | .
CCCc1ccc(C(=O)O/N=C(\N)c2ccccn2)cc1 | 88* | -1 | 6 | i | 0 | 77*
CC1(C)C(=O)N(CCN2CCC(C(=O)c3ccc(F)cc3)CC2)c2ccccc21 | 53* | . | . | -7 | 2 | -22
CC(C)C1SC(=NN=Cc2cccs2)NC1=O (stereo not given) | . | . | . | 4 | . | .
COc1cc([N+](=O)[O-])ccc1NC(=O)COC(=O)C=C(C)C | 61* | 5 | -3 | -4 | -13 | -22
N/C(=N\OC(=O)c1ccc(Cl)cc1Cl)c1ccccn1 | 79* | 13 | -4 | . | 3 | 55*

Screening results as filed in PubChem.
